Reference: PubChem BioAssay AID1159580 (chemical genetic matrix, 2015)
Among all 5,500 compounds or so, about 2,000 (36%) were called active. About 18% were inconclusive and are not listed. Rule as the data show it: active = normalized growth mostly below about 0.91 (no sharp cut-off); inconclusive = no clear call, values can overlap the other calls; inactive = mostly above about 0.92. This is one part of the list.

Experiment: chemical genetic growth profiling, strain panel (AID 1159580);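 also: tested at 20 µM; growth read once vehicle control cultures reached saturation at 30 °C; 1 = growth at the plate median or of vehicle wells; lower values mean less growth of the strain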
Settings: growth OD

Measured: normalized growth

COc1cc(NS(=O)(=O)c2ccc(N)cc2)nc(OC)n1
inactive: S. cerevisiae deletion strains, locus YJR066W, strain TOR1, hits give low values 0.933 | S. cerevisiae deletion strains, locus YKL009W, strain mrt4, hits give low values 0.985 | S. cerevisiae deletion strains, locus YKL068W, hits give low values 0.984 | S. cerevisiae deletion strains, locus YKL085W, strain MDH1 (second series), hits give low values 0.991 | S. cerevisiae deletion strains, locus YKL085W, strain MDH1, hits give low values 0.991 | S. cerevisiae deletion strains, locus YKL160W, strain elf1, hits give low values 0.969 | S. cerevisiae deletion strains, locus YKL190W, strain CNB1, hits give low values 0.999 | S. cerevisiae deletion strains, locus YKR001C, strain vps1, hits give low values 1 | S. cerevisiae deletion strains, locus YKR026C, strain gcn3, hits give low values 0.973 | S. cerevisiae deletion strains, locus YKR091W, strain srl3, hits give low values 0.982 | S. cerevisiae deletion strains, locus YLL001W, strain dnm1, hits give low values 0.982 | S. cerevisiae deletion strains, locus YLL026W, hits give low values 0.992 | S. cerevisiae deletion strains, locus YLL041C, strain sdh2, hits give low values 0.992 | S. cerevisiae deletion strains, locus YLR027C, strain aat2, hits give low values 0.988 | S. cerevisiae deletion strains, locus YLR039C, strain RIC1, hits give low values 0.997 | S. cerevisiae deletion strains, locus YLR058C, strain SHM2, hits give low values 0.982 | S. cerevisiae deletion strains, locus YLR102C, strain apc9, hits give low values 0.985 | S. cerevisiae deletion strains, locus YLR113W, strain HOG1, hits give low values 0.961 | S. cerevisiae deletion strains, locus YLR221C, strain rsa3, hits give low values 0.986 | S. cerevisiae deletion strains, locus YLR258W, strain gsy2, hits give low values 0.979 | S. cerevisiae deletion strains, locus YLR262C, strain YPT6 (second series), hits give low values 0.952 | S. cerevisiae deletion strains, locus YLR262C, strain YPT6, hits give low values 0.97 | S. cerevisiae deletion strains, locus YLR268W, strain sec22, hits give low values 0.98 | S. cerevisiae deletion strains, locus YLR320W, strain mms22, hits give low values 0.972 | S. cerevisiae deletion strains, locus YLR330W, strain CHS5, hits give low values 0.984 | S. cerevisiae deletion strains, locus YLR342W, strain FKS1 (second series), hits give low values 0.95 | S. cerevisiae deletion strains, locus YLR342W, strain FKS1, hits give low values 0.986 | S. cerevisiae deletion strains, locus YLR357W, strain rsc2, hits give low values 0.921 | S. cerevisiae deletion strains, locus YLR370C, strain arc18, hits give low values 0.977 | S. cerevisiae deletion strains, locus YLR371W, strain rom2, hits give low values 0.982 | S. cerevisiae deletion strains, locus YLR384C, strain iki3, hits give low values 0.97 | S. cerevisiae deletion strains, locus YLR418C, strain cdc73, hits give low values 0.969 | S. cerevisiae deletion strains, locus YML016C, strain PPZ1, hits give low values 0.983 | S. cerevisiae deletion strains, locus YML032C, strain rad52, hits give low values 0.983 | S. cerevisiae deletion strains, locus YML120C, strain ndi1, hits give low values 0.972 | S. cerevisiae deletion strains, locus YML124C, strain tub3, hits give low values 0.988 | S. cerevisiae deletion strains, locus YMR058W, strain fet3, hits give low values 0.996 | S. cerevisiae deletion strains, locus YMR078C, strain ctf18, hits give low values 0.984 | S. cerevisiae deletion strains, locus YMR125W, strain sto1, hits give low values 0.978 | S. cerevisiae deletion strains, locus YMR129W, hits give low values 0.983 | S. cerevisiae deletion strains, locus YMR205C, strain PFK2, hits give low values 0.971 | S. cerevisiae deletion strains, locus YMR223W, strain ubp8, hits give low values 0.987 | S. cerevisiae deletion strains, locus YMR231W, strain pep5, hits give low values 0.982 | S. cerevisiae deletion strains, locus YMR307W, strain GAS1, hits give low values 0.933 | S. cerevisiae deletion strains, locus YNL067W, strain RPL9B, hits give low values 1.01 | S. cerevisiae deletion strains, locus YNL071W, strain lat1, hits give low values 0.975 | S. cerevisiae deletion strains, locus YNL153C, strain GIM3, hits give low values 1.04 | S. cerevisiae deletion strains, locus YNL183C, strain NPR1, hits give low values 0.943 | S. cerevisiae deletion strains, locus YNL209W, strain ssb2, hits give low values 0.97 | S. cerevisiae deletion strains, locus YNL233W, strain BNI4, hits give low values 1 | S. cerevisiae deletion strains, locus YNL248C, strain rpa49, hits give low values 0.969 | S. cerevisiae deletion strains, locus YNL250W, strain rad50, hits give low values 0.988 | S. cerevisiae deletion strains, locus YNL271C, strain bni1, hits give low values 0.978 | S. cerevisiae deletion strains, locus YNL298W, strain CLA4, hits give low values 0.962 | S. cerevisiae deletion strains, locus YNL307C, strain MCK1, hits give low values 0.981 | S. cerevisiae deletion strains, locus YNL322C, strain KRE1 (second series), hits give low values 0.976 | S. cerevisiae deletion strains, locus YNL322C, strain KRE1, hits give low values 0.996 | S. cerevisiae deletion strains, locus YNR049C, strain mso1, hits give low values 0.979 | S. cerevisiae deletion strains, locus YNR052C, strain pop2, hits give low values 0.986 | S. cerevisiae deletion strains, locus YOL006C, strain TOP1, hits give low values 1.05 | S. cerevisiae deletion strains, locus YOL012C, strain htz1 0.758 | S. cerevisiae deletion strains, locus YOL147C, strain pex11, hits give low values 0.978 | S. cerevisiae deletion strains, locus YOR001W, strain rrp6, hits give low values 0.988 | S. cerevisiae deletion strains, locus YOR061W, strain CKA2, hits give low values 0.977 | S. cerevisiae deletion strains, locus YOR069W, strain VPS5, hits give low values 0.985 | S. cerevisiae deletion strains, locus YOR070C, strain gyp1, hits give low values 0.981 | S. cerevisiae deletion strains, locus YOR080W, strain dia2, hits give low values 0.966 | S. cerevisiae deletion strains, locus YOR083W, strain WHI5, hits give low values 0.981 | S. cerevisiae deletion strains, locus YOR106W, strain vam3, hits give low values 0.977 | S. cerevisiae deletion strains, locus YOR136W, strain idh2, hits give low values 0.991 | S. cerevisiae deletion strains, locus YOR144C, strain elg1, hits give low values 0.992 | S. cerevisiae deletion strains, locus YOR184W, strain ser1, hits give low values 0.991 | S. cerevisiae deletion strains, locus YOR231W, strain MKK1, hits give low values 0.968 | S. cerevisiae deletion strains, locus YOR265W, strain rbl2, hits give low values 0.992 | S. cerevisiae deletion strains, locus YOR270C, strain vph1, hits give low values 0.965 | S. cerevisiae deletion strains, locus YOR290C, strain snf2, hits give low values 0.991 | S. cerevisiae deletion strains, locus YOR316C, strain cot1, hits give low values 0.988 | S. cerevisiae deletion strains, locus YPL051W, strain arl3, hits give low values 0.973 | S. cerevisiae deletion strains, locus YPL055C, strain LGE1, hits give low values 1.03 | S. cerevisiae deletion strains, locus YPL078C, strain atp4, hits give low values 0.965 | S. cerevisiae deletion strains, locus YPL106C, strain sse1, hits give low values 0.976 | S. cerevisiae deletion strains, locus YPL240C, strain hsp82, hits give low values 0.98 | S. cerevisiae deletion strains, locus YPL241C, strain CIN2, hits give low values 0.994 | S. cerevisiae deletion strains, locus YPL256C, strain CLN2, hits give low values 0.966 | S. cerevisiae deletion strains, locus YPR119W, strain clb2, hits give low values 0.989 | S. cerevisiae deletion strains, locus YPR141C, strain kar3, hits give low values 0.982 | S. cerevisiae deletion strains, locus YPR163C, strain tif3, hits give low values 0.973 | S. cerevisiae deletion strains, locus YPR167C, strain met16, hits give low values 0.986 | S. cerevisiae deletion strains, strain wtn01, hits give low values 0.981 | S. cerevisiae strains, strain wild type, hits give low values 0.991
